# Results: PubChem BioAssay
# Calls of active or inactive are those of the source.
# Columns and labels:
# [1] = E. coli DRC41 culture turbidity changes, primary screen, E. coli filamentation inducer project, strain DRC41, OD650, 48 h (AID 1152);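 also: E. coli MC1000 strain DRC41 lacking acrAB efflux pump and sulA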; conditions: E. coli DRC41 (acrAB sulA), higher = more signal, called active from +8 up or from −8 down
# [2] = small-molecule binders of probe aLefty1, primary screen, biochemical, small-molecule microarray, 635/667 nm fluorescence (AID 1153); conditions: higher = more signal;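 also: score merges spot fluorescence with signal-to-noise ratio from the scanned slide images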
# [3] = PSAC antagonists in infected red cells, primary screen, cell-based, P. falciparum Indochina, OD700, 1 h (AID 1154); conditions: P. falciparum Indochina infected RBC osmotic lysis, higher = more signal, called active from +8 up or from −8 down
# [4] = PSAC antagonists in infected red cells, primary screen, cell-based, P. falciparum Indochina, OD700, 2 h (AID 1155);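 also: lysis reports solute entry through the parasite surface anion channel PSAC; channel blockers reduce lysis of infected cells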; conditions: P. falciparum Indochina infected erythrocytes, osmotic lysis OD700; higher = more signal, called active from +8 up or from −8 down
# [5] = osmotic lysis modulators in infected erythrocytes, primary screen, PSAC antagonist project, cell-based, P. falciparum Indochina, OD700, 3 h (AID 1156); conditions: higher = more signal, called active from +8 up or from −8 down
# [6] = PSAC antagonists in infected red cells, primary screen, cell-based, P. falciparum Indochina, OD700, 18 h (AID 1157); conditions: P. falciparum Indochina infected erythrocytes, osmotic lysis OD700, 18 h; higher = more signal, called active from +8 up or from −8 down
# [7] = modulators of S6 phosphorylation in cells, primary screen, cell-based, A549, cytoblot, luminescence, serum-stimulated (AID 1158); conditions: A549 phospho-S6 cytoblot, 5 h, higher = more signal;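 also: serum-stimulated A549 lung adenocarcinoma cells; signal is phosphorylated S6 detected by cytoblot immunostaining with HRP secondary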
# [8] = target: NADPH oxidase 2 (Homo sapiens) (UniProt P04839); assay: NOX2-dependent H2O2 signal modulators, primary screen, NOX inhibitor project, cell-based, HEK293-NOX2, PMA-stimulated, Amplex Red fluorescence (AID 1159); conditions: 45 min, higher = more signal, called active from +8 up or from −8 down; also: test concentration not given here
# Sequence of NADPH oxidase 2 (Homo sapiens) (P04839 whole entry, looked up): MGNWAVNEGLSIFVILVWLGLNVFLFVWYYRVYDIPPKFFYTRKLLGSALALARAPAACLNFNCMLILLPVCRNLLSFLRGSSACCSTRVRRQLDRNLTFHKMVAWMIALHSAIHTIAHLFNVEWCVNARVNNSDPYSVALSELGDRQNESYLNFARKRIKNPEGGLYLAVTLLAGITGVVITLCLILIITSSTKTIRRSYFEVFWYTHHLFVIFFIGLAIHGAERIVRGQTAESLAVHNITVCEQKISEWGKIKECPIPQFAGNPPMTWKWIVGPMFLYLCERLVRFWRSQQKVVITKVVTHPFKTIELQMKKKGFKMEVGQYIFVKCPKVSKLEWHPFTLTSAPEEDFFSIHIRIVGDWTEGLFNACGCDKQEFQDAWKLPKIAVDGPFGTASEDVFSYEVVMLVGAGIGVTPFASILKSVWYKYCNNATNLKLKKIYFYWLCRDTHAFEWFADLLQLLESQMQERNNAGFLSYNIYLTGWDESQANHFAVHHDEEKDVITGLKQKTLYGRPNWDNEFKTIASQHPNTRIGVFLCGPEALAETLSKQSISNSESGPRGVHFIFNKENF
# [9] = target: NADPH oxidase 4 (Homo sapiens) (UniProt Q9NPH5); assay: NOX4-dependent H2O2 signal modulators, primary screen, NOX inhibitor project, cell-based, HEK293-NOX4, tetracycline-induced, Amplex Red fluorescence (AID 1160); conditions: 45 min, higher = more signal, called active from +8 up or from −8 down
# Sequence of NADPH oxidase 4 (Homo sapiens) (Q9NPH5 whole entry, looked up): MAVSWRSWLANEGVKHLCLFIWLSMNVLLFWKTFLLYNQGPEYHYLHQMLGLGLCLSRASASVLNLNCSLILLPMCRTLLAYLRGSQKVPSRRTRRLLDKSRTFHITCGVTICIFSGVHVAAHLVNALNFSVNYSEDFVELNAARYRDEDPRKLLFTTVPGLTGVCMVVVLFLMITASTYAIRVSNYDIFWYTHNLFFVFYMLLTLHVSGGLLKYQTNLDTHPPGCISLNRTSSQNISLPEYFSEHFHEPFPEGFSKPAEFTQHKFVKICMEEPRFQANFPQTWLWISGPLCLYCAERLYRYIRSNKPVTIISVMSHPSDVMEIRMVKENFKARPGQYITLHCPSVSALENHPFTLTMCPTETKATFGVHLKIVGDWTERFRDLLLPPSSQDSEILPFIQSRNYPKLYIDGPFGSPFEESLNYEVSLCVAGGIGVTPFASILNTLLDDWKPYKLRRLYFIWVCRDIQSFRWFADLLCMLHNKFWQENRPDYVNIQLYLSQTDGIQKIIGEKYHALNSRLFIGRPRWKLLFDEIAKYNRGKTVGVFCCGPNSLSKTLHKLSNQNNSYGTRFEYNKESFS
# [10] = target: NADPH oxidase 5 (Homo sapiens) (UniProt Q96PH1); assay: NOX5-dependent H2O2 signal modulators, primary screen, NOX inhibitor project, cell-based, HEK293-NOX5, Amplex Red fluorescence (AID 1161); conditions: HEK293-NOX5, ionomycin, 45 min, higher = more signal
# Sequence of NADPH oxidase 5 (Homo sapiens) (Q96PH1 whole entry, looked up): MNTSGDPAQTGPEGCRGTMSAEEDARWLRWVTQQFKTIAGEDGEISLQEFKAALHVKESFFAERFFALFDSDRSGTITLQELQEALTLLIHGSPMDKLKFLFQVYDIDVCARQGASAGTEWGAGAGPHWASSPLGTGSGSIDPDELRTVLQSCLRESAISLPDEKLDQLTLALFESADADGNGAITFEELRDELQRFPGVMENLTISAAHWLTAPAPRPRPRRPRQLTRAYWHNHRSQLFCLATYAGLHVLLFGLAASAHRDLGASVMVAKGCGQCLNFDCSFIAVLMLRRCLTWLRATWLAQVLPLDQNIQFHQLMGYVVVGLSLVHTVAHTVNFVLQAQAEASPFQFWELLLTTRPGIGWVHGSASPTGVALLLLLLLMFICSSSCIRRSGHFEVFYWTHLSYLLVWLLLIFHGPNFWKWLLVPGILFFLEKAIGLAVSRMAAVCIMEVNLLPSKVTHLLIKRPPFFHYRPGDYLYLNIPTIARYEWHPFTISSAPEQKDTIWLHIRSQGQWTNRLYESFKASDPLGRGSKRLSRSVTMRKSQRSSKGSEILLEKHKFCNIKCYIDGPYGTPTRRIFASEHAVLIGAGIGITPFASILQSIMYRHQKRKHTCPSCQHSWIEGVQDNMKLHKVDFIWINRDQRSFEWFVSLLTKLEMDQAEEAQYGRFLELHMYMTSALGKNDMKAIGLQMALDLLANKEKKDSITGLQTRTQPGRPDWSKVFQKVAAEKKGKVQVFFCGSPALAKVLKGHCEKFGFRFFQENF
# [11] = A549 cell viability effects, profiling panel, calcein-AM fluorescence, 48 h, basal (AID 1162); conditions: higher = more signal; also: test concentration not given here
# [12] = adipocyte viability effects, profiling panel, cell-based, 3T3-L1 adipocytes, calcein-AM fluorescence, 48 h, basal (AID 1163); conditions: 3T3-L1 adipocytes viability, higher = more signal; also: test concentration not given here
# [13] = HepG2 cell viability effects, profiling panel, calcein-AM fluorescence, 48 h, basal (AID 1164); conditions: higher = more signal; also: test concentration not given here
# [14] = MM1S cell viability effects, profiling panel, calcein-AM fluorescence, 48 h, basal (AID 1165); conditions: higher = more signal;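 also: viability of MM1S multiple myeloma cells under basal unstimulated conditions; test concentration not given here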
# [15] = basal RPMI8226 viability, no added stimulus, profiling panel, cell-based, calcein-AM fluorescence, 48 h, PK04 Diversity Set (AID 1166); conditions: RPMI8226 myeloma viability, higher = more signal;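 also: cells grown under basal conditions without added stimulus; test concentration not given here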
# [16] = basal HepG2 mitochondrial membrane potential changes, profiling panel, cell-based, JC-1 fluorescence, 24 h, 100 nL compound (AID 1167); conditions: higher = more signal; also: test concentration not given here
# [17] = basal 3T3-L1 adipocyte mitochondrial potential changes, profiling panel, cell-based, JC-1 fluorescence, 3T3-L1 adipocytes, 24 h, 100 nL compound (AID 1168); conditions: JC-1 mitochondrial fluorescence, higher = more signal, called active from +8 up or from −8 down; also: test concentration not given here
# [18] = basal RPMI8226 mitochondrial membrane potential changes, profiling panel, cell-based, JC-1 fluorescence, 24 h, 100 nL compound (AID 1169); conditions: RPMI8226 myeloma, JC-1 mitochondrial potential fluorescence, higher = more signal; also: test concentration not given here
# [19] = basal MM1S mitochondrial membrane potential changes, profiling panel, cell-based, JC-1 fluorescence, 24 h, 100 nL compound (AID 1170); conditions: higher = more signal; also: test concentration not given here
# [20] = A549 lung cancer cell viability effects, profiling panel, resazurin fluorescence, 24 h, PK04 Diversity Set (AID 1171); conditions: higher = more signal, called active from +8 up or from −8 down; also: test concentration not given here
Structure (SMILES),z-score [1],composite z-score [2],z-score [3],z-score [4],z-score [5],z-score [6],z-score [7],z-score [8],z-score [9],z-score [10],z-score [11],z-score [12],z-score [13],z-score [14],z-score [15],z-score [16],z-score [17],z-score [18],z-score [19],z-score [20]
COc1ccc([Si](C)(C)[C@H]2[C@H](CCn3cc([C@H](O)c4ccccc4)nn3)O[C@@]3(C(=O)N(Cc4ccc(N5CCOC5=O)cc4)c4ccccc43)[C@@H]2C)cc1,-0.0796 (inactive),-0.147,31.9 (active),31.7 (active),1.99 (inactive),3.2 (inactive),-0.532,0.308 (inactive),2.85 (inactive),2.08,1.33,0.805,1.15,-1.45,0.142,0.858,0.174 (inactive),0.157,0.113,-0.265 (inactive)
[N-]=[N+]=Nc1ccccc1[C@H]1OC(c2ccc(OCCCO)cc2)=N[C@@]1(CCS(=O)(=O)c1ccccc1)C(=O)N1CCCCC1,-0.311 (inactive),0.495,29.8 (active),23.1 (active),3.29 (inactive),3.04 (inactive),1.04,-1.34 (inactive),0.303 (inactive),-0.265,-0.851,1.5,-0.641,-1.56,-2.7,0.43,-0.903 (inactive),-0.877,-0.801,-1.01 (inactive)
CN(C)CCCCNC(=O)[C@H]1C[C@H]2C(=O)N3CCC[C@H]3C(=O)N2[C@H]1c1ccc(O)cc1,1.67 (inactive),-0.926,0.148 (inactive),-1.79 (inactive),1.55 (inactive),-2.18 (inactive),0.752,-0.714 (inactive),-0.561 (inactive),-3.16,-0.448,0.862,-0.55,0.26,0.293,-0.835,-0.104 (inactive),0.613,-0.927,0.228 (inactive)
O=C(CS)NCCCCCCNC(=O)[C@H]1C[C@H]2C(=O)N[C@@H](Cc3ccccc3)C(=O)N2[C@H]1c1cccc(OCCO)c1,-0.405 (inactive),0.269,6 (inactive),0.988 (inactive),-0.228 (inactive),0.351 (inactive),0.882,1.76 (inactive),0.441 (inactive),-0.135,0.0757,-0.154,0.77,0.306,0.895,-0.394,0.0403 (inactive),-0.309,-1.12,0.311 (inactive)
Cc1ccc(S[C@]2(C(=O)NCc3ccccc3)CC(=O)N(C(C)C)[C@@H]2c2ccc(CO)cc2I)cc1,0.0841 (inactive),0.33,5.42 (inactive),1.19 (inactive),0.121 (inactive),0.301 (inactive),0.0741,2.05 (inactive),-1.1 (inactive),-0.199,-0.897,0.152,-0.274,-2.35,-3.15,-0.0692,-0.371 (inactive),-0.592,-1.12,1.65 (inactive)
C=CC[C@@H](OC(=O)Nc1ccc(OC)cc1)c1ccc(OCCO)cc1,-0.14 (inactive),-0.0638,19.5 (active),3.12 (inactive),-0.149 (inactive),0.894 (inactive),0.0966,-4.11 (inactive),-1.4 (inactive),-2.78,-0.176,0.048,0.587,-1.2,-2.53,-1.92,-0.451 (inactive),-0.052,0.19,0.213 (inactive)
COc1ccc([Si](C)(C)[C@@H]2[C@@H](CC(=O)N3CCC[C@H]3CO)O[C@]3(C(=O)N(Cc4ccc(N5C(=O)c6cccc7cccc5c67)cc4)c4ccccc43)[C@H]2C)cc1,1.13 (inactive),-0.0984,5.77 (inactive),1.71 (inactive),1.06 (inactive),0.918 (inactive),0.486,3.1 (inactive),1.37 (inactive),4.38,-1.22,1.43,-2.94,-2.75,-4.35,-1.18,-0.209 (inactive),-1.01,-2.21,-3.19 (inactive)
COC(=O)[C@@]1(Cc2ccc(OC)cc2)[C@H]2c3cc(C(=O)N4CCCC4)n(CCc4cc5ccccc5[nH]4)c3C[C@H]2CN1C(=O)c1ccccc1,-1.31 (inactive),0.712,4.17 (inactive),0.852 (inactive),1.45 (inactive),1.11 (inactive),-0.231,0.00439 (inactive),0.319 (inactive),-3.28,-0.596,-0.0596,0.471,-0.574,-1.84,0.877,-0.538 (inactive),-0.922,-1.1,-0.0485 (inactive)
CN1C(=O)C2C=CC(C(O)C3CCCCC3)N(N3CCCCC3)C2C1=O (stereo not given),-0.898 (inactive),0.493,0.0569 (inactive),0.257 (inactive),0.42 (inactive),1.27 (inactive),-0.659,-0.407 (inactive),0.674 (inactive),-0.23,-1.21,-0.52,-0.517,-0.163,0.084,-0.968,-0.347 (inactive),-0.763,-0.228,-0.167 (inactive)
CC1CC/C=C\[C@H]2OC34C=CCN(CCN5CCOCC5)C(=O)[C@H]3N(CCO)C(=O)[C@@H]4C2C(=O)O1 (stereo not given in full),0.413 (inactive),0.213,3.04 (inactive),0.397 (inactive),-0.174 (inactive),0.38 (inactive),-0.0354,0.994 (inactive),0.221 (inactive),2.07,-0.507,1.44,-0.186,0.237,0.143,-0.382,-0.533 (inactive),0.673,0.671,-0.451 (inactive)
CCOC(=O)C1=CC[C@@H](c2ccc([N+](=O)[O-])cc2)N(S(=O)(=O)c2ccc(C)cc2)[C@H]1c1ccccc1,-0.785 (inactive),0.206,2.13 (inactive),1.6 (inactive),0.106 (inactive),0.903 (inactive),-0.543,1.46 (inactive),1.1 (inactive),1.43,-0.143,-0.786,0.239,-0.767,-0.281,2.35,-0.233 (inactive),1.21,-1.25,0.807 (inactive)
O=C1c2ccccc2[C@](Cc2ccccc2I)(C(=O)NCc2ccccc2)[C@H](c2ccc(CO)cc2)N1C1CCCCC1,1.28 (inactive),0.254,2.39 (inactive),0.105 (inactive),0.0371 (inactive),-1.34 (inactive),3.43,1.65 (inactive),0.289 (inactive),1.35,-0.475,1.03,-0.36,-2.3,-1.99,1.36,-0.424 (inactive),0.173,0.551,0.623 (inactive)
COc1ccc(C(O)C2C=CC3C(=O)N(c4ccccc4)C(=O)C3N2Nc2ccc(C#N)cc2)c2ccccc12 (stereo not given),-1.2 (inactive),0.481,9.06 (active),2.06 (inactive),0.361 (inactive),1.44 (inactive),-1.03,-1.44 (inactive),-3.09 (inactive),-2.29,-0.716,-1.07,0.66,0.395,-1.04,-1.56,-0.246 (inactive),0.423,-0.117,0.0226 (inactive)
O=C1O[C@@H](c2ccccc2)[C@@H](c2ccccc2)N2[C@@H](c3ccccc3OCCO)[C@]3(C(=O)Nc4ccc(C#CCCO)cc43)[C@@H](C(=O)N3CCN(c4ncccn4)CC3)[C@H]12,0.255 (inactive),0.0927,2.58 (inactive),1.27 (inactive),-1.09 (inactive),0.418 (inactive),-0.531,1.3 (inactive),-0.686 (inactive),0.272,0.246,0.986,-0.477,-0.315,-3.89,0.799,0.778 (inactive),-1.33,0.431,1.13 (inactive)
CN(C)CCCNC(=O)[C@@H]1c2ccccc2C(=O)N(CC23CC4CC(CC(C4)C2)C3)[C@H]1c1ccc(CO)cc1,0.0377 (inactive),-0.262,1.1 (inactive),0.964 (inactive),0.648 (inactive),1.09 (inactive),-0.245,-2.04 (inactive),-0.633 (inactive),-0.657,-0.104,0.195,-0.99,-3.75,-1.91,1.44,-0.211 (inactive),-0.296,-1.73,1.21 (inactive)
CCN(CC)c1ccc(N2CC=CC34O[C@@H]5/C=C\CCC(C)OC(=O)C5[C@H]3C(=O)N(CCO)[C@@H]4C2=O)cc1 (stereo not given in full),-0.244 (inactive),0.33,3.17 (inactive),0.615 (inactive),0.411 (inactive),0.162 (inactive),-0.369,-0.361 (inactive),0.785 (inactive),1.36,0.17,0.879,0.498,-0.379,-0.597,0.178,-0.905 (inactive),-0.22,1.83,-0.857 (inactive)
C=C(CCCC)C(=O)CC[C@@H](OC(=O)c1ccccc1-c1ccccc1C(=O)O)c1cccc(OCCO)c1,-0.397 (inactive),-0.168,22.3 (active),4.27 (inactive),1.11 (inactive),0.896 (inactive),-0.348,2.86 (inactive),-0.351 (inactive),-1.08,0.78,1.12,0.215,-3.41,-3.91,-1.88,0.584 (inactive),-0.694,0.0735,0.675 (inactive)
O=C1O[C@@H](c2ccccc2)[C@@H](c2ccccc2)N2[C@@H](c3ccccc3OCCO)[C@]3(C(=O)Nc4ccccc43)[C@@H](C(=O)NC[C@H](O)c3ccccc3)[C@H]12,-0.275 (inactive),0.0112,5.03 (inactive),2.2 (inactive),-0.526 (inactive),1.87 (inactive),-0.589,1.43 (inactive),0.303 (inactive),1.56,-1.53,0.0155,-3.94,-3.32,-4.54,-1.64,0.305 (inactive),-1.22,-2.09,-1.99 (inactive)
